# Sampled rows, rich in hits. Any-hit rate of the full collection: about 3%.
# C8 TRAIL sens – caspase-8 TRAIL sensitization | NB7+C8 cells + TRAIL, ATPlite viability luminescence | inhibition (viability loss, TRAIL sensitization), % at 10 µM | actives 1% (n = 360,000) | AID 624354;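 active = compounds causing at least 50% loss of cell viability in the single-dose screen, relative to plate controls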
# SENP7 block – SENP7 protease inhibition | Q9BQF6 | recombinant SENP7, Z-RLRGG-aminoluciferin luminescence, 40 min | inhibition, % at 5 µM | actives 1.5% (n = 330,000);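 active = inhibition above about 50% at the single test dose, limit read from the data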;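 also: plate controls were DMSO with enzyme for no effect and no enzyme buffer wells for full effect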
# SENP8 block-1 – SENP8 protease inhibition | actives 1.2% (n = 330,000) | purified SENP8, Z-RLRGG-aminoluciferin cleavage, luminescence | inhibition, % at 10 µM | Q96LD8; in the data active = inhibition above about 50%
# Target sequence (Q96LD8 whole entry, looked up): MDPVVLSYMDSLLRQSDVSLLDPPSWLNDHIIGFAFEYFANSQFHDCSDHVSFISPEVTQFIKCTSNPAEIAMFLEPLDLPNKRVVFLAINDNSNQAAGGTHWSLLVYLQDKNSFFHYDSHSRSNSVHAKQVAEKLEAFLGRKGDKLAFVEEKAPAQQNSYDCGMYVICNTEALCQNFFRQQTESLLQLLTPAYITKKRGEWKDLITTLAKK
# PPC-1+TRAIL kill – kills PPC-1 cancer cells in the presence of TRAIL. cell killing (% activity), % at 4 µM or 5 µM. PPC-1 cells + TRAIL, ATPLite viability luminescence. actives 0.41% (n = 220,000);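 active = cell killing above 50% in the first pass at 4 µM, then a duplicate retest at 5 µM averaging 50% or more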;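 also: plate controls were cells with TRAIL plus DMSO for no effect and medium-only wells lacking cells for full effect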
# SENP8 block-2 – inhibitors of human SENP8 protease. recombinant SENP8, Nedd8 substrate fluorescence. actives 0.64% (n = 360,000). inhibition, % at 20 µM. Q96LD8. AID 602440; in the data active = inhibition mostly above about 40%, no sharp cut-off; inactive = mostly below about 27%
# SENP6 inh – inhibitors of human SENP6 protease | Q9GZR1 | Recombinant SENP6 catalytic domain, aminoluciferin luminescence | inhibition, % at 10 µM | actives 1.8% (n = 330,000);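 active = inhibition above about 50% at the single tested dose, limit read from the data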;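 also: plate controls were DMSO wells with enzyme for no effect and DMSO wells lacking enzyme for full effect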
# PPC1 cytotox – kills PPC-1 cells | PPC-1 viability, ATPlite luminescence, overnight | cytotoxicity, % at 5 µM | AID 1447 | actives 50% (n = 1,200) | shares compounds with PPC-1+TRAIL kill;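 active = reconfirmed compounds whose average cytotoxicity reaches 50% or more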;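 also: 0% = DMSO-treated cells and 100% = wells holding medium but no cells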
# Starred values were filed as active, the others as inactive; . = no result shown.
SMILES,C8 TRAIL sens,SENP7 block,SENP8 block-1,PPC-1+TRAIL kill,SENP8 block-2,SENP6 inh,PPC1 cytotox
COC/C=C/C1=CC2=CC(=O)C(C)(OC(=O)c3cnc4ccccc4n3)C(=O)C2=CN1CC(C)C (stereo not given),-5,-4,-4,.,54*,20,.
Cc1ccc(S(=O)(=O)N2CCCCC2)cc1NS(=O)(=O)c1cccc(C(=O)O)c1,-1,-3,-11,22,24,-11,.
CCCCn1nnnc1C(c1ccccc1)N1CCN(c2ccc(C(F)(F)F)cc2[N+](=O)[O-])CC1 (stereo not given),4,.,.,.,26,.,.
CC(=O)c1cccc(NC(=O)Nc2ccc3c(c2)OCO3)c1,29,1,-8,.,4,17,.
CCC(C)NC(=O)c1ccc2c(Cl)c3c(nc2c1)CCC3 (stereo not given),41,28,6,18,13,34,.
COc1ccc(-c2n(CC(=O)OC3CC(C)CCC3C(C)C)c3ccccc3[n+]2C)cc1 (stereo not given),46,.,.,45,-10,.,52*
C/C(CC(=O)NCCN1CCOCC1)=N\NC(=O)c1ccncc1,8,-5,-9,-11,13,-16,.
CC(C)(C)c1ccc(C(=O)/C=C2\NC(=O)CS2)cc1,85*,36,35,56*,8,39,57*
O=C(Nc1ccc(-c2nc3ccccc3o2)cc1)c1ccc(N2CCOCC2)c([N+](=O)[O-])c1,43,-3,-5,5,-24,-28,.
Cc1ccc(S(=O)(=O)Nc2cccc3ncccc23)s1,27,5,-1,20,9,5,30
Cn1nnc(NC(=O)c2ccc(C(C)(C)C)cc2)n1,55*,2,-7,54*,0,-10,53*
Cc1ccc(NC(=O)c2ccc3ncsc3c2)cc1S(=O)(=O)N(C)C,.,-2,-3,18,.,-8,.
CCCCNC(=O)N1CCN(Cc2ccc(F)cc2)CC1,-5,-5,-2,14,18,-23,.
CCOc1ccc(-c2cc(C(=O)N3CCN(C)CC3)c3ccccc3n2)cc1,75*,4,-1,72*,-370,0,67*
Cc1cc(C)c2c(N)c(C(=O)Nc3nccs3)sc2n1,81*,1,-3,82*,-264,9,81*
CC(=O)c1cccc(NC(=O)CCCCCn2nnc3ccccc3c2=O)c1,2,5,14,.,16,-28,.
ClC(Cl)(Cl)C1=NCc2nnn(Cc3ccccc3)c2N1,6,.,.,.,8,.,.
CC(=O)Nc1ccc(N2C(=O)CC(Sc3nc(C)cc(C)n3)C2=O)cc1 (stereo not given),-13,-2,-7,.,1,-44,.
CCc1ccc(NC(=O)CCC(=O)Nc2nnc(C(C)C)s2)cc1,4,-3,5,.,19,-2,.
Cc1ccc(/C=C2/SC(=O)N(CC(=O)N3CCOCC3)C2=O)s1,-2,17,2,34,8,7,.
O=C(N/N=C/c1c(Cl)[nH]c2ccccc12)c1ccc2c(c1)OCCO2,66*,4,-2,65*,-112,-18,64*
O=C(Nc1cccc([N+](=O)[O-])c1)NC1CCCCCCC1,18,2,1,.,15,8,.
CCn1cnnc1SCC(=O)c1c(N)n(C2CC2)c(=O)[nH]c1=O,-13,1,-5,.,11,-6,.
O=C1C(Nc2ccc(O)cc2)=C/C(=N/S(=O)(=O)c2cccs2)c2ccccc21,96*,.,.,73*,83*,.,74*
Cc1ccc(C(=O)COC(=O)c2ccc(-c3cnc4ccccc4n3)cc2)cc1C,18,0,-2,17,-23,11,.
COc1ccc(C(=O)Nc2nc3ccc4nc(C)sc4c3s2)cc1,10,-3,3,1,-432,-8,.
COc1ccc(N(C)S(=O)(=O)c2ccc3c(c2)CCN3C(=O)C2CC2)c(OC)c1,10,1,-2,.,2,-11,.
COc1ccc(/C(C)=N/N2C(=O)c3ccccc3NC2c2ccc(O)c(OC)c2)cc1 (stereo not given),4,3,1,17,-460,8,.
COc1ccc(C(O)c2ncc(-c3ccccc3C)[nH]2)cc1F (stereo not given),-8,.,.,.,13,.,.
Cc1cccn2c(CN3CCCN(C=O)CC3)c(C(=O)N(C)CCc3ccccc3)nc12,-6,5,-2,-11,-4,-10,.
